Measurements taken from PubChem BioAssay (Tox21).
Where “and” joins values, the source holds several entries; their conditions need not be identical. Equal values may be shown once. Results filed as inconclusive are left out. Unmarked numbers belong to inactive results. Calls of active or inactive are those of the source. Unless noted, calls follow the shape of the full dose curve.

Experiment: qHTS assay for small molecules that induce genotoxicity in human embryonic kidney cells expressing luciferase-tagged ATAD5 (AID 651632; active = well fitted activation curve with a large enough effect in the repeat runs; also: nearly all actives have a fitted effect of over 15% in size)
Settings: HEK293T ATAD5-luciferase induction, 16 h; series mostly up to 83.3 µM; activation: at the top concentration
Procedure, shortened: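 HEK293T cells carrying luciferase-tagged ATAD5 were given compound or DMSO vehicle and incubated 16 hr at 37C, 5% CO2. Luciferase activity was read after 30 min at room temperature with Amplite; a rise signals genotoxic stress.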
% is scaled to controls: 0 for no effect and ±100 for the full control effect.

Compared with `CCCCCCCCCCOc1cc2c(=O)c(C(=O)OCC)c[nH]c2cc1OCC`, `CCOC(=O)c1cnc2c(cnn2CC)c1NN=C(C)C` is lower in “activation” value: 1.31% for the first, -2.79% for the second.

Going from `Nc1c2c(nc3c1CCC3)CCCC2` to `C1CCC2(CCCCO2)OC1`, the “activation” value rises from -3.62% to -0.381%.

Going from `CCCCOC(=O)CCC(C)=O` to `CCCOC(=O)CC`, the “activation” value falls from 1.35% to -0.889%.

Compared with `O=S(=O)(O)c1cccc(S(=O)(=O)O)c1`, `O=S(=O)(O)c1cc(O)c(O)c(S(=O)(=O)O)c1` is lower in “activation” value: 1.93% for the first, 1.43% for the second.

Compared with `O=C(CO)[C@@H](O)[C@H](O)[C@@H](O)CO`, `NC(CCC(=O)O)C(=O)O` (stereo not given) is lower in “activation” value: 2.13% for the first, 1.72% for the second.

Compared with `CCCC[N+](C)(CCCC)CCCC`, `CCCCCCC#CC(=O)OC` is lower in “activation” value: -1.87% for the first, -2.95% for the second.

Compared with `C=COCC1CCC(COC=C)CC1` (stereo not given), `C=CCCC(=O)O` is higher in “activation” value: -0.778% for the first, 0.92% for the second.

Going from `CCOC(=O)c1ccccc1` to `CCO[Si](OCC)(OCC)c1ccccc1`, the “activation” value falls from 1.18% to 0.653%.

Going from `N[C@H](C(=O)O)[C@@H](O)c1ccc(O)c(O)c1` to `CCC(C(=O)NC(=O)NC(C)=O)c1ccccc1` (stereo not given), the “activation” value falls from 2.82% to 2.08%.

Going from `c1ccc(Cc2ccccc2)cc1` to `CCN(Cc1ccccc1)c1ccccc1`, the “activation” value rises from -1.03% to -0.601%.

Compared with `CN(C)C(=O)Oc1ccc[n+](C)c1`, `CC(=O)c1ccccc1[N+](=O)[O-]` is lower in “activation” value: 4.49% for the first, -6.26% for the second.

Compared with `Cc1ccccc1N=C(N)N=C(N)N`, `COc1ccccc1OCC1CNC(=O)O1` (stereo not given) is higher in “activation” value: -2.12% for the first, 3.81% for the second.

Compared with `COc1cccc(OC)c1C(=O)N[C@@H]1C(=O)N2[C@@H]1SC(C)(C)[C@@H]2C(=O)O`, `Clc1cc(Cl)c(Cl)nc1Cl` is lower in “activation” value: -0.448% for the first, -1.61% for the second.

With `O=CN(CCO)CCO` the “activation” value was 2.55%.

Going from `CC1CCC(CO)CC1` (stereo not given) to `CC12CCC(C(=O)C1=O)C2(C)C` (stereo not given), the “activation” value rises from -0.951% [at 95.3 µM] to 0.822% [at 95.3 µM].

Compared with `FB(F)F`, `CC(C)(C)OC(=O)c1cccc(N)c1` is higher in “activation” value: 1.94% [at 95.3 µM] for the first, 5.04% [at 95.3 µM] for the second.

For `COc1ccnc(CS(=O)c2nc3cc(OC(F)F)ccc3[nH]2)c1OC` (stereo not given), the Potency was “inactive”.
With `Cc1nc2ccc(CN(C)c3ccc(C(=O)N[C@@H](CCC(=O)O)C(=O)O)s3)cc2c(=O)[nH]1` the Potency was “inactive”.
With `O=C(CO)[C@@H](O)[C@H](O)[C@H](O)CO` the Potency was “inactive”.
For `N[C@@H](CCC(=O)O)C(=O)O`, the Potency was “inactive”.

Experiment: qHTS assay for small molecule agonists of the p53 signaling pathway - cell viability (AID 651633); also: nearly all actives have a fitted effect of over 30% in size; also: potency is read from the fitted curve at half-maximal effect;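 as to activity change, negative = cytotoxicity: p53RE-bla HCT reporter cells with a stable beta-lactamase p53 reporter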
Settings: p53RE-bla HCT-116 viability, ATP luminescence, 16 h; series mostly up to 83.3 µM; activity change, negative = cytotoxicity: at the top concentration
Procedure, shortened: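 Viability counter-read: CellTiter-Glo luminescence (30 min, room temperature) in the same p53RE-bla plates. These plates had been exposed to compounds for 16 h at 37 C.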

Going from `CCCCCCCCCCOc1cc2c(=O)c(C(=O)OCC)c[nH]c2cc1OCC` to `CCOC(=O)c1cnc2c(cnn2CC)c1NN=C(C)C`, the “activity change, negative = cytotoxicity” value falls from 19.7% to 6.69%.

Going from `Nc1c2c(nc3c1CCC3)CCCC2` to `C1CCC2(CCCCO2)OC1`, the “activity change, negative = cytotoxicity” value rises from -11.1% to 13.2%.

First: CCCCOC(=O)CCC(C)=O
Second: CCCOC(=O)CC
The “activity change, negative = cytotoxicity” value of the first is higher: 13.1% for the first, 9.44% for the second.

Going from `O=S(=O)(O)c1cccc(S(=O)(=O)O)c1` to `O=S(=O)(O)c1cc(O)c(O)c(S(=O)(=O)O)c1`, the “activity change, negative = cytotoxicity” value falls from 10.9% to 9.75%.

Compared with `O=C(CO)[C@@H](O)[C@H](O)[C@@H](O)CO`, `NC(CCC(=O)O)C(=O)O` (stereo not given) is higher in “activity change, negative = cytotoxicity” value: 11.4% for the first, 16.1% for the second.

Going from `CCCC[N+](C)(CCCC)CCCC` to `CCCCCCC#CC(=O)OC`, the “activity change, negative = cytotoxicity” value rises from -4.81% to 8.14%.

First: C=COCC1CCC(COC=C)CC1 (stereo not given)
Second: C=CCCC(=O)O
The “activity change, negative = cytotoxicity” value of the first is lower: -14.6% for the first, 7.57% for the second.

First: CCOC(=O)c1ccccc1
Second: CCO[Si](OCC)(OCC)c1ccccc1
The “activity change, negative = cytotoxicity” value of the first is lower: 6.81% for the first, 17.5% for the second.

Compared with `N[C@H](C(=O)O)[C@@H](O)c1ccc(O)c(O)c1`, `CCC(C(=O)NC(=O)NC(C)=O)c1ccccc1` (stereo not given) is lower in “activity change, negative = cytotoxicity” value: 9.36% for the first, -11.6% for the second.

Compared with `c1ccc(Cc2ccccc2)cc1`, `CCN(Cc1ccccc1)c1ccccc1` is lower in “activity change, negative = cytotoxicity” value: 20.8% for the first, -11.1% for the second.

First: CN(C)C(=O)Oc1ccc[n+](C)c1
Second: CC(=O)c1ccccc1[N+](=O)[O-]
The “activity change, negative = cytotoxicity” value of the first is higher: 7.19% for the first, -14.3% for the second.

Going from `Cc1ccccc1N=C(N)N=C(N)N` to `COc1ccccc1OCC1CNC(=O)O1` (stereo not given), the “activity change, negative = cytotoxicity” value falls from 8.16% to -11.1%.

First: COc1cccc(OC)c1C(=O)N[C@@H]1C(=O)N2[C@@H]1SC(C)(C)[C@@H]2C(=O)O
Second: Clc1cc(Cl)c(Cl)nc1Cl
The “activity change, negative = cytotoxicity” value of the first is higher: 17.1% for the first, 4.33% for the second.

For `O=CN(CCO)CCO`, the “activity change, negative = cytotoxicity” value was 15.5%.

Compared with `CC1CCC(CO)CC1` (stereo not given), `CC12CCC(C(=O)C1=O)C2(C)C` (stereo not given) is higher in “activity change, negative = cytotoxicity” value: 4.88% [at 95.3 µM] for the first, 8.06% [at 95.3 µM] for the second.

Compared with `FB(F)F`, `CC(C)(C)OC(=O)c1cccc(N)c1` is lower in “activity change, negative = cytotoxicity” value: -7.61% [at 95.3 µM] for the first, -12.2% [at 95.3 µM] for the second.

With `COc1ccnc(CS(=O)c2nc3cc(OC(F)F)ccc3[nH]2)c1OC` (stereo not given) the Potency was “inactive”.
With `Cc1nc2ccc(CN(C)c3ccc(C(=O)N[C@@H](CCC(=O)O)C(=O)O)s3)cc2c(=O)[nH]1` the Potency was 106 nM (active) and 150 nM (active).
In the case of `O=C(CO)[C@@H](O)[C@H](O)[C@H](O)CO`, the Potency is reported as “inactive”.
With `N[C@@H](CCC(=O)O)C(=O)O` the Potency was “inactive”.

Experiment: qHTS assay for small molecules that induce genotoxicity in human embryonic kidney cells expressing luciferase-tagged ATAD5 - cell viability (AID 651634); also: nearly all actives have a fitted effect of over 25% in size
Settings: HEK293T ATAD5-luc cells viability, CellTiter-Fluor, 15.5 h; series mostly up to 83.3 µM; activity, negative = cytotoxicity: at the top concentration
Procedure, shortened: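 HEK293T cells carrying luciferase-tagged ATAD5, 2,000 cells/well, exposed to compound for 15.5 hr at 37C. Viability read as live-cell protease activity by CellTiter-Fluor fluorescence after 30 min at 37C.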

Compared with `CCCCCCCCCCOc1cc2c(=O)c(C(=O)OCC)c[nH]c2cc1OCC`, `CCOC(=O)c1cnc2c(cnn2CC)c1NN=C(C)C` is lower in “activity, negative = cytotoxicity” value: 16.9% for the first, -10.7% for the second.

First: Nc1c2c(nc3c1CCC3)CCCC2
Second: C1CCC2(CCCCO2)OC1
The “activity, negative = cytotoxicity” value of the first is higher: 19.5% for the first, 6.75% for the second.

Compared with `CCCCOC(=O)CCC(C)=O`, `CCCOC(=O)CC` is higher in “activity, negative = cytotoxicity” value: 7.9% for the first, 11.6% for the second.

First: O=S(=O)(O)c1cccc(S(=O)(=O)O)c1
Second: O=S(=O)(O)c1cc(O)c(O)c(S(=O)(=O)O)c1
The “activity, negative = cytotoxicity” value of the first is higher: 13.2% for the first, -1.83% for the second.

First: O=C(CO)[C@@H](O)[C@H](O)[C@@H](O)CO
Second: NC(CCC(=O)O)C(=O)O (stereo not given)
The “activity, negative = cytotoxicity” value of the first is higher: 17.2% for the first, 13.3% for the second.

Going from `CCCC[N+](C)(CCCC)CCCC` to `CCCCCCC#CC(=O)OC`, the “activity, negative = cytotoxicity” value falls from 13.9% to 11.9%.

Compared with `C=COCC1CCC(COC=C)CC1` (stereo not given), `C=CCCC(=O)O` is higher in “activity, negative = cytotoxicity” value: -4.85% for the first, 9.69% for the second.

First: CCOC(=O)c1ccccc1
Second: CCO[Si](OCC)(OCC)c1ccccc1
The “activity, negative = cytotoxicity” value of the first is lower: 10.2% for the first, 30.2% for the second.

Compared with `N[C@H](C(=O)O)[C@@H](O)c1ccc(O)c(O)c1`, `CCC(C(=O)NC(=O)NC(C)=O)c1ccccc1` (stereo not given) is higher in “activity, negative = cytotoxicity” value: 11.2% for the first, 22.7% for the second.

Compared with `c1ccc(Cc2ccccc2)cc1`, `CCN(Cc1ccccc1)c1ccccc1` is higher in “activity, negative = cytotoxicity” value: -6.56% for the first, 10.7% for the second.

First: CN(C)C(=O)Oc1ccc[n+](C)c1
Second: CC(=O)c1ccccc1[N+](=O)[O-]
The “activity, negative = cytotoxicity” value of the first is lower: -2.78% for the first, 15.7% for the second.

Going from `Cc1ccccc1N=C(N)N=C(N)N` to `COc1ccccc1OCC1CNC(=O)O1` (stereo not given), the “activity, negative = cytotoxicity” value falls from 9.91% to 3.8%.

Compared with `COc1cccc(OC)c1C(=O)N[C@@H]1C(=O)N2[C@@H]1SC(C)(C)[C@@H]2C(=O)O`, `Clc1cc(Cl)c(Cl)nc1Cl` is lower in “activity, negative = cytotoxicity” value: -0.66% for the first, -1.76% for the second.

In the case of `O=CN(CCO)CCO`, the “activity, negative = cytotoxicity” value is reported as -1.71%.

Compared with `CC1CCC(CO)CC1` (stereo not given), `CC12CCC(C(=O)C1=O)C2(C)C` (stereo not given) is higher in “activity, negative = cytotoxicity” value: 4.35% [at 95.3 µM] for the first, 11.8% [at 95.3 µM] for the second.

Compared with `FB(F)F`, `CC(C)(C)OC(=O)c1cccc(N)c1` is lower in “activity, negative = cytotoxicity” value: 5.38% [at 95.3 µM] for the first, -12.3% [at 95.3 µM] for the second.

With `COc1ccnc(CS(=O)c2nc3cc(OC(F)F)ccc3[nH]2)c1OC` (stereo not given) the Potency was “inactive”.
In the case of `Cc1nc2ccc(CN(C)c3ccc(C(=O)N[C@@H](CCC(=O)O)C(=O)O)s3)cc2c(=O)[nH]1`, the Potency is reported as “inactive”.
For `O=C(CO)[C@@H](O)[C@H](O)[C@H](O)CO`, the Potency was “inactive”.
With `N[C@@H](CCC(=O)O)C(=O)O` the Potency was “inactive”.
